Source: PubChem BioAssay

Assay: change in splice reporter luminescence, either direction, cell-based, HEK293, spliceosome inhibition project, primary screen (AID 1101);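 note: HEK293 cells carrying a splicing-competent luciferase reporter gene; test concentration not given here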
Settings: HEK293 splicing luciferase reporter, 24 h, higher = more signal, called active from +8 up or from −8 down

z-score, inactive:
O=C(CS)NCCCCCNC(=O)[C@@H]1C[C@@H]2C(=O)NCC(=O)N2[C@@H]1c1ccc(O)cc1 0.0774
COc1ccccc1CN1C(=O)c2ccccc2[C@@]2(Cc3ccccc3N(CCCN(C)C)C2=O)[C@@H]1c1ccc(CO)cc1 -0.706
[N-]=[N+]=NCc1ccccc1C[C@@]1(C(=O)NCC(O)CO)N=C(c2ccc(OCCCO)cc2)O[C@@H]1c1ccccc1 (stereo partly drawn) -0.195
CCOC(=O)[C@H]1C/C=C/C[C@H](C(=O)OCC)C(=O)O[C@H]2[C@@H](OC)O[C@H](CO)[C@@H](OC(=O)c3ccc(Br)cc3)[C@@H]2OC1=O -1.25
O=C1OCC=C[C@H]2OC34C=CCN(Cn5nnc6ccccc65)C(=O)[C@H]3N(CCCCCO)C(=O)[C@@H]4[C@@H]12 (stereo partly drawn) -0.313
COCC(=C=CC[C@H](O)c1cccc(OCCO)c1)CCO 0.105
O=C1NC(=O)C2C1C=CC(C(O)c1ccc(I)cc1)N2Nc1ccc(Cl)cc1Cl (stereo not drawn) -1.09
COC(=O)[C@@]1(Cc2ccccc2)[C@H]2c3cc(C(=O)N(C)C)n(CCc4c[nH]c5ccc(O)cc45)c3C[C@H]2CN1C(=O)c1ccccc1 -1.99
